Bioassay records from PubChem.
An excerpt weighted towards active compounds, which were near 7.6% of everything screened.
HCV NS3h FP: blocks HCV NS3 helicase binding to DNA; 16,000 tested, 1.6% active; inhibition, % at 100 µM; NS3h Cy5-dT15 DNA binding, fluorescence polarization;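 active = inhibition above the average over every tested compound plus 3 SD, cut at about 40% in these data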
Cy5 interf NS3h: Cy5 fluorescence interference, HCV helicase counter-screen | Cy5-dT15 DNA with NS3h; actives lie on both sides; signal over control mean, under 1 quenches | fluorescence interference ratio at 100 µM | 16,000 tested, 6% active;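 active = compound fluorescence over control fluorescence at most 0.8, a quencher, or at least a set upper limit, an enhancer; inactive = ratio between 0.8 and the set upper limit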
NS3h confirm: hepatitis C NS3 helicase inhibition, confirmation | 240 tested, 20% active | shares compounds with HCV NS3h FP | NS3h binding to Cy5-dT15 DNA, fluorescence polarization | inhibition, % at 100 µM;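 active = percent inhibition of 50% or more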
SSB-DNA FP CB: counter-screen for HCV NS3 helicase inhibitors: E. coli SSB binding; shares compounds with HCV NS3h FP; E. coli SSB binding Cy5-dT15, fluorescence polarization; inhibition, % at 100 µM; 240 tested, 40% active;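 active = inhibition of at least 50%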;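 also: displacers lower Cy5 polarization so higher inhibition means more SSB displaced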
Target sequence (P0AGE0 whole entry, looked up): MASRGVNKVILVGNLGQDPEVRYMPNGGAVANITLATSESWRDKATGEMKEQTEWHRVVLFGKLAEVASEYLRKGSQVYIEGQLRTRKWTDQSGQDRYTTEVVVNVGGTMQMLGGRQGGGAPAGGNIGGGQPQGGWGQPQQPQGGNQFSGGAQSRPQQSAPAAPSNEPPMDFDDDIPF
Cy5 SSB fluor CB: counter-screen for HCV NS3 helicase inhibitors: fluorescence interference. shares compounds with HCV NS3h FP. Cy5-dT15/E. coli SSB fluorescence interference; actives lie on both sides. fluorescence interference ratio at 100 µM. 240 tested, 8% active. AID 720487;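 active = fluorescence interference ratio at or above 1.2, signal boosting, or at or below 0.8, signal quenching; inactive = ratio between 0.8 and 1.2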;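 also: ratio of compound well signal to mean negative control signal so 1 means no effect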
Cy5 fluor confirm: confirmation counter-screen for HCV NS3 helicase inhibitors: fluorescence interference; AID 720489; fluorescence interference ratio at 100 µM, hits read low; Cy5-dT15 DNA/NS3h fluorescence interference counterscreen; shares compounds with HCV NS3h FP; 240 tested, 44% active;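 active = fluorescence interference ratio at or below 0.8 quencher or at or above a set limitenhancer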;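 also: ratio of compound fluorescence to mean of negative controls so 1 means no interference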
* marks the source's active call; other numbers are inactive results; / = not tested or not shown.

SMILES	HCV NS3h FP	Cy5 interf NS3h	NS3h confirm	SSB-DNA FP CB	Cy5 SSB fluor CB	Cy5 fluor confirm
O=S(=O)(Nc1ccc(OC(F)F)cc1)c1cccs1	14	1.1	/	/	/	/
Cc1cc(NC(=O)c2cccc(N(C)C)c2)ccc1Br	12	1.1	/	/	/	/
CSc1ccccc1N1C(=O)C2CC(C)=C(C)CC2C1=O (stereo not given)	0	1	/	/	/	/
CC(=O)N(C)C1=C(Cl)C(=O)c2ccccc2C1=O	90*	0.85	85*	0	0.97	0.97
COc1ccc(/C=N\n2cnnc2)cc1Cn1nc(C)c([N+](=O)[O-])c1C	11	1	/	/	/	/
Cc1nc2cc(-c3ccccc3Cl)[nH]n2c(=O)c1Cl	12	1.1	/	/	/	/
Cc1cccc(Cl)c1NC(=O)C1CC(=O)N(c2ccc(Br)cc2)C1 (stereo not given)	19	1.1	/	/	/	/
COc1ccc(CNS(=O)(=O)c2ccc(C)cc2)cc1	7	0.99	/	/	/	/
O=C1NC(=Nc2ccc(F)cc2)S/C1=C/c1ccccc1F	112*	1.7*	4	13	0.98	0.99
CCc1nc2ccccc2n1Cc1ccc([N+](=O)[O-])cc1	4	1	/	/	/	/
O=C(COc1ccccc1F)Nc1nc(-c2cccs2)c(NC(=O)c2ccccc2)s1	15	0.87	/	/	/	/
O=C(Nc1ccc(Cl)c(Cl)c1)c1ccc2c(c1)OCCO2	39	1.1	41	47	0.95	0.86
Cc1nc(NC(=O)c2ccccc2)sc1-c1csc(Nc2cccc(C(=O)O)c2)n1	37	0.8*	-1	22	0.93	0.73*
CCCC(=O)NS(=O)(=O)c1ccc(NC(=O)c2ccc(Cl)cc2)cc1	-2	0.98	/	/	/	/
Cc1ccc(S(=O)(=O)N=Nc2c(O)[nH]c3ccc(Br)cc23)cc1C	-6	0.98	/	/	/	/
COc1ccc(NC(=S)NCc2ccc(Cl)cc2)cc1	20	1	/	/	/	/
O=C1/C(=C\c2ccc(-c3cccc(Cl)c3)o2)SC(=S)N1CCS(=O)(=O)O	84*	0.84	46	98*	0.82	0.88
O=C(Nc1ccc(Cl)c(Cl)c1)Nc1nnc(CCc2ccccc2)s1	1	1	/	/	/	/
Cc1ccc(-c2cc(C(F)(F)F)n3nc(C(=O)N4CCCc5ccccc54)cc3n2)cc1	18	1.1	/	/	/	/
Cc1ccc2nc(Nc3nc(C)cc(-c4ccccc4)n3)nc(C)c2c1	23	1.1	/	/	/	/
O=C1NC(=S)S/C1=C\c1ccc(Oc2ccc([N+](=O)[O-])cn2)cc1	39	1	26	4	0.98	0.72*
Cc1cc(=O)oc2cc(OCC(=O)c3ccc(F)cc3)ccc12	8	1.1	/	/	/	/
O=C(O)c1cc(-c2ccc(/C=C3/Sc4ccccc4C3=O)o2)ccc1O	110*	0.97	61*	102*	0.84	0.69*
c1ccc(-c2nnc(NCc3nc4ccccc4[nH]3)c3ccccc23)cc1	-3	0.97	/	/	/	/
CCOc1ccc(C(O)c2nccn2CC)cc1 (stereo not given)	0	1	/	/	/	/
SMILES	HCV NS3h FP	Cy5 interf NS3h	NS3h confirm	SSB-DNA FP CB	Cy5 SSB fluor CB	Cy5 fluor confirm
CC1=C(C(=O)Nc2cc(Cl)ccc2C)C(c2ccc(F)cc2)NC(=O)N1 (stereo not given)	-18	1	/	/	/	/
C=CCOc1ccc(C=C2C(=O)NC(=S)NC2=O)cc1OC	82*	1	51*	92*	0.93	0.77*
CCOC(=O)c1c(C)[nH]c(C=C2C(=O)C=Cc3ccccc32)c1O	-8	0.43*	/	/	/	/
Cc1ccc([N+](=O)[O-])cc1N1C(=O)C=CC1=O	87*	1.1	44	-3	0.94	0.76*
O=Cc1ccc(OCc2ccc([N+](=O)[O-])cc2)cc1	49*	0.59*	27	19	0.92	0.7*
O=C(O)c1ccccc1NC1=C(Cl)C(=O)N(c2cccc(Cl)c2)C1=O	8	1.1	/	/	/	/
O=C(CSc1ncn(-c2ccccc2)n1)c1ccc(Br)cc1	4	0.99	/	/	/	/
CC(=O)c1ccc(-n2c(C)ccc2-c2ccccc2)cc1	6	1	/	/	/	/
Cc1c(Cl)c([N+](=O)[O-])nn1CC(=O)Nc1cc(C(F)(F)F)ccc1Cl	1	0.62*	/	/	/	/
O=C(CSc1nnc(-c2ccc(Br)cc2)o1)NCc1ccccc1	9	1	/	/	/	/
CCN(CC)c1ccc(NC(=O)c2cc(Br)ccc2Cl)cc1	8	0.99	/	/	/	/
O=C1c2ccccc2-c2onc3ccc(N4CCCCC4)c1c23	52*	1.1	25	71*	1.2*	0.79*
O=C(NC(=S)Nc1cccc(Cl)c1)c1ccco1	-1	0.99	/	/	/	/
